Coupling enz: qHTS Assay for Inhibitors of Fructose-1,6-bisphosphate Aldolase from Giardia Lamblia: Coupling assay counterscreen | coupling enzyme system counterscreen, AmpLite Red fluorescence | activity change, negative = inhibition, % at 58.2 µM, hits read low | 290,000 compounds, 0.67% hits | AID 2472, 2010; in the data active = activity change below about -30%
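Counterscreen lacking aldolase: glyceraldehyde-3-phosphate coupling-enzyme reagent preincubated 10 min at RT with compound (at 57.5 uM final), then substrate/coupling system with AmpLite Red added; fluorescence read at 525/598 nm after 20 min RT.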
Tau fibril FP: qHTS for Inhibitors of Tau Fibril Formation, Fluorescence Polarization; K18 P301L tau heparin fibrillization, Alexa594 FP, 6 h; Potency, µM (highest dose often 57.7 µM), hits mostly inhibitors; 280,000 compounds, 0.39% hits; AID 1468, 2008; also: nearly all actives have a fitted effect of over 55% in size
Target sequence (P10636 561-689 P618L limits assumed): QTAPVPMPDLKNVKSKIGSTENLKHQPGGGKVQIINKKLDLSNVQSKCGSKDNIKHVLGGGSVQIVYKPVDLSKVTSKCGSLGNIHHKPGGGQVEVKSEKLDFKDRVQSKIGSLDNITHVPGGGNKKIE
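Compound effects on tau fibrillization are measured by Alexa 594 fluorescence polarization (ex 555, em 632 nm). K18 P301L tau is used at 15 uM with 0.24 uM labeled tracer, and 20 uM heparin induces aggregation over 6 hr at 37 C.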
Tau ThT inhib: qHTS for Inhibitors of Tau Fibril Formation, Thioflavin T Binding; recombinant tau K18 P301L, heparin-induced fibrillization, ThT fluorescence; Potency, µM (highest dose often 57.4 µM), most hits filed as inhibitors; 270,000 compounds, 2.1% hits; AID 1460, 2008; also: nearly all actives have a fitted effect of over 55% in size
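In this qHTS, human K18 P301L tau is incubated with compound and heparin for 6 hr at 37 C, and Thioflavin T fluorescence then reports fibril load.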
Tau fluor cs: Counterscreen qHTS for Inhibitors of Tau Fibril Formation, Fluorescence Polarization; tau K18 P301L Alexa594 fluorescence, heparin fibrillization; Potency, µM (highest dose often 57.7 µM); 280,000 compounds, 0.93% hits; AID 1463, 2008; also: nearly all actives have a fitted effect of over 55% in size
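Human tau K18 P301L (15 uM unlabeled, 0.24 uM Alexa 594-labeled) in 100 mM sodium acetate pH 7 with 20 uM heparin, 6 hr at 37 C. ThT 30 uM added, 1 hr ambient; Alexa 594 FP and total fluorescence read at 555/632 nm.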
Of the large screens only hits and unclear results are named; the others gave an inactive call; [ ] = another dose, or the depositor's remark. A selection: hits, their analogues and other compounds. The true share with any hit is near 2.7%. Unless noted, calls follow the shape of the dose curve; as a rule, active = well fitted curve in the direction sought with a large enough effect; inconclusive = small, poorly fitted or top-dose-only effect, or another doubt; inactive = no such curve, though single readings can be large; an effect the other way counts as inactive or inconclusive.

C=C(C)COc1ccc(-c2n[nH]c(C)c2-c2ccc(OC)c(OC)c2)c(O)c1	Tau fluor cs 14µM[quencher]
COc1cccc(C(=O)NC(=S)Nc2ccc(N(C)C)cc2)c1	Tau ThT inhib 7.9µM, Tau fluor cs inconclusive
COc1ccc2nc(/N=C/c3c(C)[nH]n(-c4ccc(C)cc4)c3=O)sc2c1	Tau ThT inhib 18µM, Tau fluor cs inconclusive
CCN=c1scc(-c2ccco2)n1/N=C/c1ccc(OC)c(O)c1	Tau fibril FP inconclusive, Tau ThT inhib 10µM, Tau fluor cs 16µM[quencher]
COc1ccccc1NC(=O)Nc1ccc(Cl)c(S(=O)(=O)Nc2ccccc2OC)c1	Tau fibril FP 28µM, Tau fluor cs 3.2µM[quencher]
CC1CN(c2ccc([N+](=O)[O-])c(NCCOc3ccccc3)c2)CC(C)N1 (stereo not drawn)	none (no result: Tau fibril FP, Tau ThT inhib, Tau fluor cs)
O=C(NC1CCCCC1)c1sc(=S)n2c1[nH]c(=O)c1ccccc12	Tau ThT inhib 14µM, Tau fluor cs inconclusive
Cc1cc(C)c(OCC(=O)N(Cc2cccc(F)c2)Cc2ccco2)c(C)c1	Tau ThT inhib inconclusive (no result: Coupling enz)
COc1ccc(C(=O)/C=C/Nc2ccc([N+](=O)[O-])cc2C)c(OC)c1	Tau fibril FP inconclusive, Tau ThT inhib inconclusive
COc1ccc(CCNc2nc(SCc3cccc(F)c3)nc3ccccc23)cc1OC	none (no result: Coupling enz)
CC(=O)[C@@H]1CC[C@@H]2[C@@H]3C[C@H](C)C4=CC(=O)CC[C@@]4(C)[C@H]3[C@H](O)C[C@]21C	none (no result: Tau fibril FP, Tau ThT inhib, Tau fluor cs)
Cc1ccc(C(=O)/C=C/c2ccc(-c3ccccc3[N+](=O)[O-])o2)cc1	Tau ThT inhib 8.9µM, Tau fluor cs inconclusive
O=C(Nc1cc(Sc2ccccn2)cc([N+](=O)[O-])c1)c1ccc(Cl)cc1	Tau fluor cs 10µM[quencher]
COc1cc(C(=O)Nc2ccc3nc(N4CCN(C)CC4)cc(C)c3c2)cc(OC)c1OC	none (no result: Tau fibril FP, Tau ThT inhib, Tau fluor cs)
CCOc1cc(NC2CS(=O)(=O)CC2O)c(OCC)cc1NC(=O)c1ccccc1 (stereo not drawn)	Coupling enz -41
CN1CCc2c(sc(NC(=O)c3ccco3)c2C(N)=O)C1	none (no result: Tau fibril FP, Tau ThT inhib, Tau fluor cs)
COc1ccc(CCN2C(=O)CC(NNc3ccc([N+](=O)[O-])cc3)C2=O)cc1OC (stereo not drawn)	Tau ThT inhib 11µM, Tau fluor cs inconclusive
O=C(CSCc1ccc(Cl)cc1)N/N=C/c1c(Cl)cccc1Cl	Tau fibril FP inconclusive
CCOC(=O)C1=C(C)n2c(s/c(=C/c3cccc([N+](=O)[O-])c3)c2=O)=NC1c1ccc(O)c(OC)c1 (stereo not drawn)	Tau ThT inhib 14µM, Tau fluor cs inconclusive
CCOc1ccc(C(=O)Nc2ccc(N3CCCC3)cc2)cc1	Tau ThT inhib 8.9µM, Tau fluor cs inconclusive
Cc1ccc(N=Cc2cc(Br)cc(Cl)c2O)cc1	Tau fibril FP inconclusive, Tau ThT inhib 18µM
Cc1ccc(CNCc2ccccc2Cl)s1	none (no result: Coupling enz)
Cc1cccc(C(=O)Nc2sc3c(c2C(=O)N2CCCCC2)CCC(C)C3)c1 (stereo not drawn)	Tau ThT inhib inconclusive (no result: Coupling enz)
CN(Cc1ccco1)c1ncnc2ccc(-c3cccc(C#N)c3)cc12	Tau ThT inhib inconclusive
C[C@H]1Cc2c(COc3ccccc3)nc3c(c2CO1)CN(C(=O)NCCc1c[nH]c2ccccc12)CC3	none
CN=c1scc(-c2ccc(F)cc2)n1/N=C/c1ccc(O)c(O)c1	Tau ThT inhib 10µM, Tau fluor cs 18µM[quencher]
CCOC(=O)/C(=N\Nc1ccc(Cl)cc1)c1csc(Nc2ccccc2)n1	Tau fibril FP inconclusive, Tau ThT inhib inconclusive, Tau fluor cs 4.5µM[quencher]
C=C(C)COc1ccc(-c2[nH]ncc2-c2ccc(OC)cc2)c(O)c1	Tau fibril FP inconclusive, Tau fluor cs 11µM[quencher]
COc1cccc(-c2ccc3c(N)c(C(=O)c4ccc(F)cc4)sc3n2)c1	Tau fibril FP inconclusive, Tau ThT inhib inconclusive, Tau fluor cs 3.2µM[quencher] (no result: Coupling enz)
Cc1ccccc1NC(=S)Nc1cccc2cnccc12	Coupling enz -52, Tau ThT inhib inconclusive
COC(=O)c1ccc(C(NC(=O)OCc2ccccc2)/C(=C/[C@@H](C)C(=O)NCc2cc(F)cc(F)c2)c2cccnc2)cc1 (stereo partly drawn)	none
Cc1[nH]n(-c2ccccc2)c(=O)c1/C=N/Nc1nncc(-c2ccccc2)n1	Tau ThT inhib 14.1µM, Tau fluor cs inconclusive
CC(=O)c1c(C)[nH]c(C(=O)Nc2nc(-c3ccc(-c4ccccc4)cc3)cs2)c1C	Tau fibril FP 40µM, Tau fluor cs inconclusive
CCN(CC)c1ccc2nc3c(=O)n(C)c(=O)n(C)c3nc2c1	Tau fibril FP inconclusive, Tau ThT inhib 16µM, Tau fluor cs inconclusive (no result: Coupling enz)
COc1ccc(NC(=O)/C(Cl)=C(/Cl)S(=O)Cc2ccccc2Cl)cn1 (stereo not drawn)	Tau fibril FP inconclusive, Tau ThT inhib 8.9µM
CCCCNC(=O)c1cnc2c(-c3ccc(OCC)c(OCC)c3)c(C)nn2c1-c1ccccc1	none (no result: Coupling enz)
Cc1ccc(NS(=O)(=O)c2cccc3nsnc23)cc1	Coupling enz -38, Tau ThT inhib inconclusive
O=C(O)CCCN1C(=O)/C(=C/c2cn(-c3ccccc3)nc2-c2cccs2)SC1=S	Tau fibril FP inconclusive, Tau ThT inhib 16µM
Cc1ccc2nc(/C(C#N)=C/c3cccc(Br)c3)[nH]c2c1	Tau ThT inhib 5.01µM, Tau fluor cs inconclusive (no result: Coupling enz)
CCCCNC(=O)C1CCC(Cn2c(=O)c3sccc3n(CC(=O)Nc3ccccc3)c2=O)CC1 (stereo not drawn)	none (no result: Coupling enz)
COc1ccc(-n2c(CC3C(=O)Nc4ccc(C)cc43)nc3ccccc3c2=O)cc1 (stereo not drawn)	none (no result: Coupling enz)
CCOC(=O)c1c(C)[nH]c(C)c1S(=O)(=O)N(C)CC(=O)Nc1ccc(C)c(N(C)C)c1	none (no result: Coupling enz)
O=C(O)c1cccc(N2C(=O)/C(=C/c3ccc(SCc4ccc(Cl)cc4)o3)SC2=S)c1	Tau fibril FP inconclusive, Tau ThT inhib 16µM, Tau fluor cs inconclusive
CCCCOc1ccc(S(=O)(=O)Nc2ccc(NC(C)=O)cc2)cc1	none
COC(=O)CN1C(=O)C2(C(C#N)=C(N)Oc3n[nH]c(-c4cccs4)c32)c2ccccc21 (stereo not drawn)	none
CNc1cc([N+](=O)[O-])ccc1N/C=C/C(=O)c1ccc2c(c1)OCO2	Tau ThT inhib 3.5µM
COc1ccc(-n2nc(-c3ccc(C)cc3)c3cnc4cc(F)c(F)cc4c32)cc1	none (no result: Coupling enz)
CC(=O)Nc1ccc(N2CCN(c3ccc(F)cc3)CC2)cc1	none (no result: Tau fibril FP, Tau ThT inhib, Tau fluor cs)
COc1cccc(N2C(=O)CC(Nc3ccc(N4CCOCC4)cc3)C2=O)c1 (stereo not drawn)	Tau ThT inhib 14µM
CC1=C(C(=O)OCC(C)C)C2(O)C(=O)c3ccccc3C2(O)N1 (stereo not drawn)	Tau fibril FP inconclusive, Tau ThT inhib 7.94µM
COCc1[nH]nc2c1C(c1ccccc1Cl)C(C#N)=C(N)O2 (stereo not drawn)	none
CCCCNc1cc(NC(C)=O)cc2cc(OC)c(OC)cc12	Coupling enz -44
Cc1ccc(C(=O)N2CCc3cc(CNS(=O)(=O)c4cccs4)ccc32)cc1	none (no result: Coupling enz)
COC(=O)c1sccc1S(=O)(=O)N1CCN(c2cccc(C)c2)C(C)C1 (stereo not drawn)	none (no result: Coupling enz)
Cn1ncc2c(Nc3cccc(Cl)c3)nc(Nc3cccc(Cl)c3)nc21	Tau fibril FP 8.9µM, Tau fluor cs inconclusive
O=C(CSc1nccn1Cc1ccccc1)Nc1ccc2c(c1)OCO2	none (no result: Coupling enz)
CCCC(=O)N1CCN(c2ccc(NC(=O)c3cc4ccccc4o3)cc2)CC1	Tau ThT inhib inconclusive
CCC(C)NC(=O)c1cc2n(n1)CCCN(Cc1ccc(C)cc1)C2=O (stereo not drawn)	none (no result: Coupling enz)
COC(=O)c1cc(C)[nH]c2c(C)cc3nc4ccccc4c3c12	Tau fibril FP inconclusive, Tau ThT inhib inconclusive, Tau fluor cs 25µM[quencher]
